Among the test systems are NCI-H23 lung; NCI-H226 lung; NCI-H322M lung; HOP-62 NSCLC; NCI-H460 lung; HOP-92 NSCLC; NCI-H522 lung; A549/ATCC NSCLC; 786-0 renal; COLO 205 colon; DU-145 prostate; K-562 leukemia; MALME-3M melanoma; MDA-MB-231 breast; RXF 393 renal; SF-268 CNS; SF-295 CNS; SF-539 CNS; UACC-257 melanoma; M14 melanoma.
Holding throughout (assay): NCI-60 one-dose screen, 48 h (100 = growth as untreated, 0 = no growth, -100 = all killed)
Conditions in all cases: 10 µM unless noted

About 83,000 compounds went through this panel and 20% of them were active in at least one assay; those are over-represented in the sample as a whole.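 In brief: 96-well plates, 48 h treatment, single concentration, percent growth endpoint.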 Unmarked numbers belong to inactive results. Activity calls are given as the source filed them. Rule for the calls: active = growth percent below 10; inactive = the rest.

On to `Cc1nn(-c2ccccc2)c2c1N=c1s/c(=C\c3cn(-c4ccccc4)nc3-c3ccc(Cl)cc3)c(=O)n1C(C)N2` (stereo not given), for which the growth was 79.4% with NCI-H23 lung; 93.2% in the experiment with NCI-H226 lung; 113% with NCI-H322M lung; 102% in the experiment with HOP-62 NSCLC; 93% in the experiment with NCI-H460 lung; 66.7% with HOP-92 NSCLC. Besides, the growth was 10.2% in the experiment on NCI-H522 lung; 87.8% in the experiment on A549/ATCC NSCLC; 77.1% with 786-0 renal; 99.2% in the experiment with COLO 205 colon; 59.7% in the experiment with DU-145 prostate; 119% with K-562 leukemia. The growth in the experiment on MALME-3M melanoma is 124%; in the experiment with MDA-MB-231 breast, 78.5%; in the experiment on RXF 393 renal it was 114%; with SF-268 CNS it was 91%; in the experiment with SF-295 CNS, 116%; in the experiment with SF-539 CNS it was 85.6%. Moreover, the results for the growth in the experiment on UACC-257 melanoma and in the experiment on M14 melanoma were 111% and 107%, respectively.
For the compound `CCCCN1C(=O)c2cccc3c(-c4ccc5c(c4)ncn5C4CCCCC4)ccc(c23)C1=O`, the growth in the experiment on NCI-H23 lung was 96%; in the experiment with NCI-H226 lung, 101%; in the experiment on NCI-H322M lung, 101%; with HOP-62 NSCLC it was 85.2%; in the experiment on NCI-H460 lung, 110%; in the experiment on HOP-92 NSCLC, 94.6%. In addition, the growth with NCI-H522 lung was 69.6%; in the experiment with A549/ATCC NSCLC, 90.8%; in the experiment with 786-0 renal, 106%; in the experiment on COLO 205 colon, 94%; in the experiment with DU-145 prostate, 101%; with K-562 leukemia, 86%. The growth was 95.4% with MALME-3M melanoma; 108% with MDA-MB-231 breast; 118% in the experiment with RXF 393 renal; 106% in the experiment on SF-268 CNS; 96.7% in the experiment with SF-295 CNS; 101% with SF-539 CNS. The growth in the experiment with UACC-257 melanoma was 103%; in the experiment on M14 melanoma, 92.1%.
Regarding `COc1cc2nccc(Oc3ccc(NC(=O)Nc4cc(C)on4)c(Cl)c3)c2cc1OC`, the growth in the experiment with NCI-H23 lung was 28.8%; in the experiment on NCI-H226 lung, 23.1%; with NCI-H322M lung it was 32.9%; with HOP-62 NSCLC, 18.4%; with NCI-H460 lung it was 14.5%; with HOP-92 NSCLC, -55.9% (active). The growth with NCI-H522 lung was 11.1%; in the experiment on A549/ATCC NSCLC, 4.95% (active); in the experiment on 786-0 renal, 16.1%; with COLO 205 colon, -25.4% (active); with DU-145 prostate, 31.2%; in the experiment on K-562 leukemia, 5.94% (active). Besides, the growth is 20.4% in the experiment on MALME-3M melanoma; 10% with MDA-MB-231 breast; -28.9% (active) in the experiment on RXF 393 renal; 21.7% in the experiment on SF-268 CNS; 19% in the experiment with SF-295 CNS; -50.3% (active) in the experiment on SF-539 CNS. Besides, the growth is 19.6% with UACC-257 melanoma and 7.27% (active) with M14 melanoma.
Regarding `C[C@@H](N)c1ccc(C(=O)Nc2ccnc3[nH]ccc23)cc1`, the growth in the experiment on NCI-H23 lung is 45%; with NCI-H226 lung it was 51%; in the experiment with NCI-H322M lung, 41.5%; in the experiment with HOP-62 NSCLC, 13.9%; in the experiment on NCI-H460 lung, 47.9%; in the experiment on HOP-92 NSCLC, 55.6%. The growth in the experiment with NCI-H522 lung was 11%; in the experiment on A549/ATCC NSCLC, 14.8%; in the experiment with 786-0 renal, 33.2%; in the experiment on COLO 205 colon, 5.34% (active); with DU-145 prostate it was 52.3%; in the experiment on K-562 leukemia it was 63.7%. Besides, the growth in the experiment with MALME-3M melanoma was 75.1%; in the experiment with MDA-MB-231 breast, 50%; in the experiment with RXF 393 renal, -18% (active); with SF-268 CNS, 50.6%; with SF-295 CNS it was 61.5%; in the experiment on SF-539 CNS, 11.1%. The growth in the experiment with UACC-257 melanoma was 68.9%; with M14 melanoma, 64.9%.
For the compound `COc1ccc(Nc2ncccc2NC(=O)c2cn(Cc3cccc(Oc4ccccc4)c3)nn2)cc1`, the growth in the experiment on NCI-H23 lung is 91.8%; in the experiment with NCI-H226 lung, 93.8%; with NCI-H322M lung it was 82.9%; in the experiment with HOP-62 NSCLC, 106%; with NCI-H460 lung it was 96.5%; in the experiment with HOP-92 NSCLC, 99.6%. Further, the growth in the experiment with NCI-H522 lung is 77.8%; with A549/ATCC NSCLC, 80.2%; with 786-0 renal, 102%; with COLO 205 colon, 102%; with DU-145 prostate it was 93.4%; with K-562 leukemia, 73.8%. In addition, the growth in the experiment with MALME-3M melanoma is 85.8%; in the experiment with MDA-MB-231 breast, 87.1%; with RXF 393 renal, 79.6%; in the experiment on SF-268 CNS, 82.3%; in the experiment with SF-295 CNS, 92.8%; with SF-539 CNS, 95.1%. Besides, the growth in the experiment with UACC-257 melanoma is 93%; in the experiment on M14 melanoma it was 95.9%.
For the compound `COc1ccc(C(=O)N2c3ccccc3Sc3ccccc32)c(F)c1`, the growth with NCI-H23 lung was 32.4%; in the experiment on NCI-H226 lung, 46.1%; in the experiment with NCI-H322M lung, 44.2%; with HOP-62 NSCLC, 37.1%; in the experiment with NCI-H460 lung, 12%; with HOP-92 NSCLC, 42.3%. In addition, the growth with NCI-H522 lung is 0.479% (active); in the experiment on A549/ATCC NSCLC, 27.2%; in the experiment with 786-0 renal, 23.1%; in the experiment on COLO 205 colon it was 8.26% (active); with DU-145 prostate, 5.05% (active); in the experiment on K-562 leukemia, 12.7%. The growth in the experiment with MALME-3M melanoma is 46.6%; in the experiment with MDA-MB-231 breast, 52.5%; in the experiment with RXF 393 renal, -23.1% (active); with SF-268 CNS it was 53.1%; with SF-295 CNS, 8.85% (active); in the experiment on SF-539 CNS it was -15.8% (active). Moreover, the figures for the growth in the experiment with UACC-257 melanoma and in the experiment with M14 melanoma were 67.1% and 2.04% (active), respectively.
Turning to `CCN(CC)CCN1C(=O)c2cccc3c(-c4ccc5c(c4)ncn5C4CCCCC4)ccc(c23)C1=O`, the growth in the experiment on NCI-H23 lung is 20.2%; in the experiment on NCI-H226 lung it was -29.9% (active); with NCI-H322M lung, 43.2%; with HOP-62 NSCLC, 8.72% (active); in the experiment on NCI-H460 lung it was -30.9% (active); in the experiment with HOP-92 NSCLC, -7.68% (active). In addition, the growth is 21.3% with NCI-H522 lung; 18.8% in the experiment on A549/ATCC NSCLC; -46.1% (active) in the experiment with 786-0 renal; -20.4% (active) in the experiment with COLO 205 colon; 28.4% in the experiment with DU-145 prostate; -14.2% (active) with K-562 leukemia. The growth in the experiment with MALME-3M melanoma is -74.5% (active); in the experiment with MDA-MB-231 breast, 11.8%; with RXF 393 renal it was -11.4% (active); in the experiment on SF-268 CNS it was 39.9%; with SF-295 CNS, -41.7% (active); in the experiment with SF-539 CNS, -76.2% (active). In addition, the growth in the experiment with UACC-257 melanoma is -15% (active); in the experiment on M14 melanoma it was -62.8% (active).

Source of the values: PubChem BioAssay (NCI).
